Test results taken from PubChem BioAssay (NCI).
About 79,000 compounds went through this panel and 15% of them were active in at least one assay; those are over-represented in the sample as a whole. Active and inactive are the calls of the source. Rule as the data show it: active = growth inhibition above about 70%; inactive = the rest.

What was measured:
[1] = NCI Yeast Anticancer Drug Screen. Data for the rad52 strain (AID 147);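 also: 0% = growth of vehicle-treated control cultures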; conditions: S. cerevisiae rad52 mutant growth inhibition, hits give high values
Method in brief: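 Measured: yeast growth inhibition. System: strain with a defined DNA damage repair alteration. Reference: vehicle-treated control cultures.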

[2] = NCI Yeast Anticancer Drug Screen. Data for the wt1 strain (AID 149);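 also: 0% = growth of vehicle-treated wt1 cultures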; conditions: S. cerevisiae wt1 strain (SPY 50644) growth inhibition, hits give high values
Method in brief: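 Yeast wt1 strain exposed to compounds; growth inhibition measured relative to vehicle-treated controls.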

[3] = NCI Yeast Anticancer Drug Screen. Data for the rad50EPP+ strain (AID 151);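 also: 0% = growth of vehicle-treated control cultures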; conditions: S. cerevisiae rad50 mutant strain, hits give high values
Method in brief: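 One strain with a rad50 alteration (rad50EPP+) was compound-treated, its growth then compared to that of vehicle controls.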

[4] = NCI Yeast Anticancer Drug Screen. Data for the rad50 strain (AID 155);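 also: 0% = growth of vehicle-only cultures of the same strain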; conditions: S. cerevisiae rad50 strain growth inhibition, hits give high values
Method in brief: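 Yeast carrying a defined DNA repair defect were exposed to test compounds, and growth was compared with vehicle-treated controls to give percent inhibition.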

[5] = NCI Yeast Anticancer Drug Screen. Data for the mec2-1 strain (AID 157); conditions: S. cerevisiae mec2-1 strain, hits give high values
Method in brief: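 Test agents were screened against the mec2-1 yeast strain, with defined DNA repair or cell cycle alteration. Growth was scored as inhibition against vehicle-only controls.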

[6] = NCI Yeast Anticancer Drug Screen. Data for the sgs1 mgt1 strain (AID 161);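 also: 0% = growth of cultures given vehicle only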; conditions: S. cerevisiae sgs1 mgt1 strain, hits give high values
Method in brief: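 Inhibition of yeast growth, normalised to vehicle-treated controls, is reported for a strain bearing genetic alterations in DNA damage repair.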

[7] = NCI Yeast Anticancer Drug Screen. Data for the CLN2oe strain (AID 163);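 also: 0% = growth of vehicle-only control cultures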; conditions: S. cerevisiae CLN2oe strain, hits give high values
Method in brief: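 Here, growth inhibition in a cell-cycle-altered yeast strain after compound exposure was quantified against vehicle control growth.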

[8] = NCI Yeast Anticancer Drug Screen. Data for the cln2 rad14 strain (AID 165);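 also: 0% = growth equal to vehicle treated cultures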; conditions: S. cerevisiae cln2 rad14 strain, hits give high values
Method in brief: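 Growth of compound-exposed yeast (cln2 rad14 genotype) measured and expressed as inhibition relative to vehicle.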

[9] = NCI Yeast Anticancer Drug Screen. Data for the bub3 strain (AID 167); conditions: S. cerevisiae bub3 mutant strain, hits give high values
Method in brief: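 Compounds were applied to a genetically altered yeast strain carrying a cell-cycle control defect. Growth inhibition was scored against vehicle-treated controls.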

[10] = NCI Yeast Anticancer Drug Screen. Data for the wt2 strain (AID 169);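 also: 0% = growth of vehicle-treated yeast cultures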; conditions: S. cerevisiae wt2 strain growth inhibition, hits give high values
Method in brief: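 Genetically defined yeast strains from a DNA-repair/cell-cycle panel were used. Compound-exposed yeast growth was measured, and the inhibition was calculated relative to vehicle treatment.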

[11] = NCI Yeast Anticancer Drug Screen. Data for the mlh1 strain (AID 171);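 also: 0% = growth of vehicle-treated control cultures of the same strain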; conditions: S. cerevisiae mlh1 strain growth inhibition, hits give high values
Method in brief: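 Here the genetically defined yeast mutant is grown with each compound, and the extent to which its growth falls below that of vehicle-exposed cells is reported.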

[12] = NCI Yeast Anticancer Drug Screen. Data for the sgs1 strain (AID 173);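 also: 0% = growth of vehicle-only control cultures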; conditions: S. cerevisiae sgs1 mutant, hits give high values
Method in brief: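 Relative growth inhibition, referenced to vehicle, was determined in a yeast strain with a defined alteration affecting DNA damage repair or cell cycle control after compound exposure.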

[13] = NCI Yeast Anticancer Drug Screen. Data for the mlh1 rad18 strain (AID 175); conditions: S. cerevisiae mlh1 rad18 strain growth inhibition, hits give high values
Method in brief: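 In this whole-cell yeast screen, a strain with altered DNA damage repair is challenged with compound, and its growth is measured against matched vehicle-treated controls.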

[14] = NCI Yeast Anticancer Drug Screen. Data for the rad18 strain (AID 177); conditions: S. cerevisiae rad18 mutant growth inhibition, hits give high values
Method in brief: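 Screen uses a yeast strain with a defined lesion in DNA damage repair; compound effect is read as loss of growth compared to untreated vehicle cultures.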

[15] = NCI Yeast Anticancer Drug Screen. Data for the rad14 strain (AID 159);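 also: 0% = growth of vehicle-treated control cultures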; conditions: S. cerevisiae rad14 strain growth inhibition, hits give high values
Method in brief: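 Yeast cells carrying a defined DNA-repair defect were exposed to compounds, and growth inhibition was calculated relative to vehicle-treated control cultures.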

[16] = NCI Yeast Anticancer Drug Screen. Data for the mgt1 strain (AID 153); conditions: S. cerevisiae mgt1 mutant growth inhibition, hits give high values
Method in brief: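 After exposure of the mgt1 yeast mutant to compound, growth was measured and reported as inhibition compared with vehicle controls.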

[17] = at 5.0 µM (retest, dose inferred, filed as 0.5)
[18] = at 50.0 µM (retest, dose inferred, filed as 5.0)

Measured: growth inhibition

COc1cccc2c1C(=O)c1c(O)c3c(c(O)c1C2=O)C[C@@](O)(/C(C)=N\O)C[C@@H]3OC1CC(N)C(O)C(C)O1 (stereo partly specified)
active: [1]; at 33.0 µM 84% | [1]; at 100.0 µM 90% | [3]; at 33.0 µM 82% | [3]; at 100.0 µM 89% | [4]; at 11.0 µM 79% | [4]; at 33.0 µM 89% | [4]; [18] 93% | [4]; at 50.0 µM 91.6% | [4]; at 100.0 µM 93% | [14]; at 100.0 µM 75%
inactive: [1]; at 1.2 µM 8% | [1]; at 3.7 µM 27% | [1]; at 11.0 µM 61% | [2]; at 1.2 µM 6% | [2]; at 3.7 µM 1% | [2]; at 11.0 µM 8% | [2]; at 33.0 µM 19% | [2]; at 100.0 µM 29% | [3]; at 1.2 µM 7% | [3]; at 3.7 µM 29% | [3]; at 11.0 µM 63% | [4]; at 1.2 µM 13% | [4]; at 3.7 µM 52% | [4]; [17] 22% | [5]; at 1.2 µM -2% | [5]; at 3.7 µM 3% | [5]; [17] 0% | [5]; at 11.0 µM 14% | [5]; at 33.0 µM 27% | [5]; [18] -14% | [5]; at 50.0 µM 5.75% | [5]; at 100.0 µM 38% | [6]; [17] -5% | [6]; [18] 26% | [6]; at 50.0 µM -9.9% | [7]; at 1.2 µM -1% | [7]; at 3.7 µM 2% | [7]; at 11.0 µM 8% | [7]; at 33.0 µM 13% | [7]; at 100.0 µM 44% | [8]; [17] 3% | [8]; [18] 18% | [8]; at 50.0 µM 26.2% | [9]; at 1.2 µM -2% | [9]; at 3.7 µM 0% | [9]; [17] 35% | [9]; at 11.0 µM 5% | [9]; at 33.0 µM 25% | [9]; [18] 18% | [9]; at 50.0 µM -23.6% | [9]; at 100.0 µM 47% | [10]; at 1.2 µM 0% | [10]; at 3.7 µM 1% | [10]; at 11.0 µM 12% | [10]; at 33.0 µM 25% | [10]; at 100.0 µM 37% | [11]; at 1.2 µM 1% | [11]; at 3.7 µM -1% | [11]; at 11.0 µM 11% | [11]; at 33.0 µM 26% | [11]; at 100.0 µM 49% | [12]; at 1.2 µM 0% | [12]; at 3.7 µM 5% | [12]; at 11.0 µM 15% | [12]; at 33.0 µM 29% | [12]; at 100.0 µM 48% | [13]; [17] 9% | [13]; [18] 46% | [13]; at 50.0 µM 13.8% | [14]; at 1.2 µM 3% | [14]; at 3.7 µM 10% | [14]; at 11.0 µM 20% | [14]; at 33.0 µM 43%

CC1CN1C1=C(Cl)C(=O)C(N2CC2C)=C(Cl)C1=O (stereo unspecified)
active: [1]; at 33.0 µM 97% | [1]; at 100.0 µM 97% | [2]; at 33.0 µM 81% | [2]; at 100.0 µM 97% | [3]; at 33.0 µM 94% | [3]; at 100.0 µM 97% | [4]; at 11.0 µM 79% | [4]; at 33.0 µM 97% | [4]; [18] 95% | [4]; at 100.0 µM 98% | [5]; at 33.0 µM 92% | [5]; [18] 93% | [5]; at 100.0 µM 98% | [15]; at 33.0 µM 97% | [15]; at 100.0 µM 98% | [6]; [18] 96% | [8]; [18] 82% | [9]; at 33.0 µM 86% | [9]; [18] 93% | [9]; at 100.0 µM 95% | [10]; at 33.0 µM 96% | [10]; at 100.0 µM 98% | [11]; at 100.0 µM 97% | [12]; at 11.0 µM 78% | [12]; at 33.0 µM 97% | [12]; at 100.0 µM 97% | [13]; [18] 97% | [14]; at 1.2 µM 92% | [14]; at 3.7 µM 96% | [14]; at 11.0 µM 96% | [14]; at 33.0 µM 97% | [14]; at 100.0 µM 97%
inactive: [1]; at 1.2 µM 22% | [1]; at 3.7 µM 40% | [1]; at 11.0 µM 64% | [2]; at 1.2 µM 0% | [2]; at 3.7 µM -4% | [2]; at 11.0 µM 12% | [3]; at 1.2 µM 8% | [3]; at 3.7 µM 21% | [3]; at 11.0 µM 47% | [4]; at 1.2 µM 16% | [4]; at 3.7 µM 27% | [4]; [17] 19% | [4]; at 50.0 µM 46% | [5]; at 1.2 µM 2% | [5]; at 3.7 µM 1% | [5]; [17] 15% | [5]; at 11.0 µM 6% | [5]; at 50.0 µM 18.8% | [15]; at 1.2 µM 22% | [15]; at 3.7 µM 37% | [15]; at 11.0 µM 50% | [6]; [17] 39% | [6]; at 50.0 µM 69.3% | [8]; [17] -3% | [8]; at 50.0 µM 10.3% | [9]; at 1.2 µM 18% | [9]; at 3.7 µM 15% | [9]; [17] 23% | [9]; at 11.0 µM 29% | [9]; at 50.0 µM 45.4% | [10]; at 1.2 µM -6% | [10]; at 3.7 µM 3% | [10]; at 11.0 µM 43% | [11]; at 1.2 µM -1% | [11]; at 3.7 µM -1% | [11]; at 11.0 µM 24% | [11]; at 33.0 µM 64% | [12]; at 1.2 µM 22% | [12]; at 3.7 µM 37% | [13]; [17] 59% | [13]; at 50.0 µM 69.1%

O=C(O)CCCc1cc(I)c(N(CCCl)CCCl)c(I)c1
inactive: [1]; at 1.2 µM -18% | [1]; at 3.7 µM -35% | [1]; at 11.0 µM -14% | [2]; at 1.2 µM -59% | [2]; at 3.7 µM -53% | [2]; at 11.0 µM -59% | [2]; at 33.0 µM 68% | [3]; at 1.2 µM -25% | [3]; at 3.7 µM -15% | [3]; at 11.0 µM -27% | [3]; at 33.0 µM -23% | [3]; at 100.0 µM -33% | [16]; at 1.2 µM -20% | [16]; at 3.7 µM -42% | [16]; at 11.0 µM -42% | [4]; at 1.2 µM -60% | [4]; at 3.7 µM -55% | [4]; [17] 41% | [4]; at 11.0 µM -35% | [4]; at 33.0 µM 45% | [4]; at 50.0 µM 37.9% | [5]; at 1.2 µM -77% | [5]; at 3.7 µM -73% | [5]; [17] 11% | [5]; at 11.0 µM -36% | [5]; at 33.0 µM 60% | [5]; at 50.0 µM 69.1% | [15]; at 1.2 µM -59% | [15]; at 3.7 µM -59% | [15]; at 11.0 µM -26% | [15]; at 33.0 µM 37% | [6]; [17] 50% | [6]; at 50.0 µM 46.2% | [8]; [17] 45% | [8]; at 50.0 µM 53.5% | [9]; at 1.2 µM -58% | [9]; at 3.7 µM -37% | [9]; [17] 51% | [9]; at 11.0 µM -60% | [9]; at 50.0 µM 48% | [10]; at 1.2 µM -13% | [10]; at 3.7 µM -14% | [10]; at 11.0 µM -19%
active: [1]; at 33.0 µM 75% | [1]; at 100.0 µM 96% | [2]; at 100.0 µM 98% | [16]; at 33.0 µM 80% | [16]; at 100.0 µM 97% | [4]; [18] 98% | [4]; at 100.0 µM 94% | [5]; [18] 99% | [5]; at 100.0 µM 95% | [15]; at 100.0 µM 95% | [6]; [18] 99% | [8]; [18] 98% | [9]; at 33.0 µM 73% | [9]; [18] 97% | [9]; at 100.0 µM 94% | [10]; at 33.0 µM 91% | [10]; at 100.0 µM 97%
